# Laboratory results taken from the antibiotic and cytotoxicity screens of Wong et al. (2023).
# In all, about 39,000 compounds went through this assay and about 1,500 (3.8%) were called active. Shown is part of a subset that was picked to be rich in actives.
# Test system: HSkMC (human skeletal muscle cells)
# Experiment: cytotoxicity call (relative viability < 0.9)
# Details: 10 µM
row,Structure (SMILES),cytotoxicity call
1,COC1=CC(=O)OC(C=Cc2ccccc2)C1 (configuration not stated),inactive
2,Cc1ncc(CNC(=O)N(CCCl)[NH2+][O-])c(N)n1,inactive
3,O=C(c1ccno1)N1C[C@@H]2CCN[C@@H]2C1,inactive
4,C=C(CCCCCCCCCCCCCCCC)OOC[C@@H](COP(=O)(ON)O[C@@H]1[C@H](O)[C@H](O)[C@@H](OP(=O)(O)ON)[C@H](OP(=O)(O)ON)[C@H]1O)OOC(=C)CC/C=C/C/C=C/C/C=C/C/C=C/CCCCC (some centres not stated),inactive
5,C=C1CC2C(CCC3(C)C(=O)CCC23)C2(C)C=CC(=O)C=C12 (configuration not stated),inactive
6,COc1ccc(C(CN(C)C)C2(O)CCCCC2)cc1.Cl (configuration not stated),inactive
7,CCC(N)C(O)c1ccc(O)c(O)c1.Cl (configuration not stated),inactive
8,CC(C)CCC[C@]1(C)C=Cc2c(O)c3c(c(CCC(C)C)c2O1)O[C@]12[C@H](C[C@@H]4C[C@H]1C(C)(C)O[C@]2(CC[C@@H](C)C(=O)O)[C@@H]4O)C3=O,inactive
9,COc1cc(C=O)cc(OC)c1OC,inactive
10,CN(C)C(=O)Oc1ccc[n+](C)c1.[Br-],inactive
11,O=C1[O][SbH]23[O]C(=O)C([O]2)C2[O][SbH]4([O]C(=O)C([O]4)C1[O]3)[O]C2=O,inactive
12,NCCc1ccc(S(N)(=O)=O)cc1,inactive
13,COC(=O)[C@H]1CNC(=O)C1,inactive
14,CC1=C(O)C(=O)C=C2C1=CC=C1C2(C)CCC2(C)C3CC(C)(C(=O)O)CCC3(C)CCC12C (configuration not stated),active
15,N[C@]1(C(=O)O)CC[C@@H](C(=O)O)C1,inactive
16,Cc1cc(O[C@@H]2O[C@H](CO)[C@@H](O)[C@H](O)[C@H]2O)c2c3c(c(=O)oc2c1)CCC3,inactive
17,CC1(C)[C@@H](C=C(Br)Br)[C@@H]1C(=O)O[C@@H](C#N)c1cccc(Oc2ccccc2)c1,inactive
18,O=c1[nH]c(=O)n(Cl)c(=O)n1Cl,inactive
19,Nc1ccccc1-c1ccccc1,inactive
20,CC(C)(C#N)O[C@@H]1O[C@H](CO)[C@@H](O)[C@H](O)[C@H]1O,inactive
21,O=C(O)C=CC(=O)O.c1ccc2nc(N3CCNCC3)ccc2c1,inactive
22,NC1CC1c1ccccc1.O=S(=O)(O)O (configuration not stated),inactive
23,CC1CC(C)C(=O)C(C(O)CC2CC(=O)NC(=O)C2)C1 (configuration not stated),inactive
24,N#Cc1c(Cl)c(Cl)c(Cl)c(C#N)c1Cl,active
25,CN1CC[C@]2(CCCO2)C1,inactive
26,S=C=Nc1cccc(C2(N3CCCCC3)CCCCC2)c1,inactive

row,Structure (SMILES),cytotoxicity call
1,COc1ccc(OC(=O)N(C)C[C@@H]2OCc3ccccc3-c3c(n(C)c4ccccc34)C(=O)N([C@H](C)CO)C[C@@H]2C)cc1,inactive
2,CC12CCC3C(CC=C4CC(O)CCC43C)C1CCC2=O (configuration not stated),inactive
3,O=[As]O[As]=O (configuration not stated),inactive
4,C=C(C)C1Cc2c(ccc3c2OC2COc4cc(OC)c(OC)cc4C2C3=O)O1 (configuration not stated),inactive
5,Cc1cc([C@@H](C#N)c2ccc(Cl)cc2)c(Cl)cc1NC(=O)c1cc(I)cc(I)c1O,active
6,CCN1C(=O)/C(=C/c2ccc[nH]2)C(=O)NC1=S,inactive
7,CC(C)C12OC1C1OC13C1(C)CCC4=C(COC4=O)C1CC1OC13C2O (configuration not stated),inactive
8,COc1ccc(C2(CN)CCCC2)cc1,inactive
9,Cl.c1ccc2c(c1)OCC(C1=NCCN1)O2 (configuration not stated),inactive
10,CCN1C[C@@]2(C)CC[C@H](OC)C34[C@@H]2[C@H](O)[C@]2(OCO[C@@]25C[C@H](OC)[C@H]2C[C@]3(O)[C@@H]5[C@H]2O)[C@@H]14,inactive
11,CCCCC(=O)N1CC[C@H]2CNC[C@H]21,inactive
12,O=C(O)Cc1cccnc1C(=O)O,inactive
13,CC(C)n1cnnc1CCN,inactive
14,C[CH2][Hg][S]c1ccccc1C(=O)[O-].[Na+],active
15,C[N+]1(C)CCCC(OC(=O)C(O)(c2ccccc2)c2ccccc2)C1.[Br-] (configuration not stated),inactive
16,[N-]=[N+]=NCc1ccccc1C[C@@]1(C(=O)NCCN2CCOCC2)N=C(c2ccc(OCCCO)cc2)O[C@@H]1c1ccccc1N=[N+]=[N-],inactive
17,C=CCN1C(=O)NC(=O)/C(=C/c2ccco2)C1=O,active
18,COc1cc([C@@H](O)CN)ccc1O,inactive
19,CN1C(=O)NC(=O)/C(=C\C=C\c2ccco2)C1=O,inactive
20,CC[C@@H](N)[C@@H](O)c1ccc(O)c(O)c1,active
21,CN[C@@H](C)Cc1cnccn1,inactive
22,COC1C(O)C(C)OC(OC2CCC3(C=O)C(CCC4C3CCC3(C)C(C5=CC(=O)OC5)CCC43O)C2)C1O (configuration not stated),active
23,[N-]=[N+]=NCC(=O)N1CCOCC1,inactive
24,Cl.Oc1noc2c1CCNC2,inactive
25,CCCC(C)C1(CC)C(=O)N=C([S-])NC1=O.[Na+] (configuration not stated),inactive
26,CC(=O)CC1CCCCN1.Cl (configuration not stated),inactive

row,Structure (SMILES),cytotoxicity call
1,CCC(COC(=O)c1cc(OC)c(OC)c(OC)c1)(c1ccccc1)N(C)C.O=C(O)C=CC(=O)O (configuration not stated),inactive
2,COc1c2c(cc3c1OCO3)CC[N+](C)=C2.[Cl-],inactive
3,CC(C)=CCC[C@]1(C)C=Cc2c(O)c3c(c(CC=C(C)C)c2O1)O[C@]12[C@H](C[C@@H]4C[C@H]1C(C)(C)O[C@]2(C/C=C(/C)C(=O)O)[C@@H]4O)C3=O,inactive
4,CC(C)=CCCC1(C)C=Cc2c(O)c3c(c(CC=C(C)C)c2O1)OC12C(=CC4CC1C(C)(C)OC2(CC=C(C)C(=O)O)C4=O)C3=O (configuration not stated),active
5,CNCCc1ccc(O)c(O)c1,inactive
6,Clc1ccc(C(c2ccc(Cl)cc2)C(Cl)(Cl)Cl)cc1,inactive
7,c1ccc(CN2CCNCC2)nc1,inactive
8,COc1ccn(C)c(=O)c1C#N,inactive
9,CC1(C)S[C@@H]2[C@H](N)C(=O)N2[C@H]1C(=O)O,inactive
10,COC(N)=O,inactive
11,CC(=O)OCC1=C(C(=O)[O-])N2C(=O)C(NC(=O)CCCC(N)C(=O)[O-])C2SC1.[Zn+2] (configuration not stated),inactive
12,O=C(O)C[C@@H]1CC[C@H]2NC[C@@H](O)COC[C@@H]2O1,inactive
13,COC1C(O)C(C)OC(OC2CCC3(C)C4CCC5(C)C(C6=CC(=O)OC6)CCC5(O)C4CCC3(O)C2)C1O (configuration not stated),inactive
14,COC(=O)[C@H]1O[C@@H]2C[C@H]3O[C@@H](n4cnc5c(N)ncnc54)[C@H](OC)[C@H]3O[C@@]2(O)[C@@H](O)[C@@H]1O,inactive
15,CCn1nc(-c2cccnc2)nc2c(=O)n(C)c(=O)nc1-2,active
16,CN1C[C@H](C(=O)N[C@]2(C)O[C@@]3(O)[C@@H]4CCCN4C(=O)[C@H](Cc4ccccc4)N3C2=O)C=C2c3cccc4[nH]cc(c34)C[C@H]21,inactive
17,CO[C@H]1[C@@H](O)[C@@H](C)O[C@H](O[C@H]2CC[C@@]3(C)[C@H]4CC[C@@]5(C)[C@@H](C6=CC(=O)OC6)CC[C@]5(O)[C@@H]4CC[C@]3(O)C2)[C@@H]1O,inactive
18,Cn1cc([C@@H](O)c2ccccc2)[n+](C)c1,inactive
19,CC(C)C[C@@H]1C(=O)N2CCC[C@@H]2[C@]2(O)O[C@@](NC(=O)[C@@H]3C=C4c5cccc6[nH]cc(c56)C[C@@H]4N(C)C3)(C(C)C)C(=O)N12,inactive
20,C[C@]12CC/C(=N\OCCN)C[C@@H]1C(=O)C[C@@H]1[C@@H]2CC[C@]2(C)C(=O)CC[C@@H]12,active
21,COc1ccc(OC(=O)N(C)C[C@@H]2OCc3ccccc3-c3c(n(C)c4ccccc34)C(=O)N([C@H](C)CO)C[C@H]2C)cc1,active
22,CC(=O)O[C@H]1C[C@H](O[C@H]2[C@@H](O)C[C@H](O[C@H]3[C@@H](O)C[C@H](O[C@H]4CC[C@@]5(C)[C@@H](CC[C@H]6[C@@H]5C[C@@H](O)[C@]5(C)[C@@H](C7=CC(=O)OC7)CC[C@]65O)C4)O[C@@H]3C)O[C@@H]2C)O[C@H](C)[C@H]1O[C@@H]1O[C@H](CO)[C@@H](O)[C@H](O)[C@H]1O,active
23,COc1ccc(CCN)cc1O,inactive
24,C[C@]12CC[C@](C)(O1)[C@H](C(=O)O)[C@@H]2C(=O)O,inactive
25,CC(C)C[C@@H](NC(=O)[C@H](Cc1ccccc1)NC(=O)CNC(=O)[C@@H](C)NC(=O)[C@@H](N)Cc1ccc(O)cc1)C(=O)O,inactive
26,CC(=O)N[C@@H]1[C@H](O[C@@H]2O[C@H](C[C@@H](O)[C@H]3O[C@@H](n4ccc(=O)[nH]c4=O)[C@H](O)[C@@H]3O)[C@H](O)[C@H](O)[C@H]2NC(=O)/C=C/CCCCCCCCC(C)C)O[C@@H](CO)[C@H](O)[C@H]1O,inactive

row,Structure (SMILES),cytotoxicity call
1,[O-][n+]1ccccc1[S][Zn][S]c1cccc[n+]1[O-],active
2,CC12CCC3C(CCC4CC(O)CCC43C)C1CCC2=O (configuration not stated),inactive
3,CC(=O)[C@]12[C@@H]3CC=C[C@H]1N2CC3 (some centres not stated),inactive
4,Oc1cc(Cl)ccc1Oc1ccc(Cl)cc1Cl [listing 1 of 2 here],active
5,CCO[C@H]1[C@H]2CC[C@@H]1NC2,inactive
6,CC1(C)C(=O)C=CC2(C)C1=C(O)C(=O)C1(C)C2CCC2(C)C(c3ccoc3)CC3OC321 (configuration not stated),active
7,NCCN1CCN(c2ccc(F)cc2)CC1,inactive
8,CC(=O)OC1C(=O)C2(C)C(O)CC3OCC3(OC(C)=O)C2C(OC(=O)c2ccccc2)C2(O)CC(O)C(C)=C1C2(C)C (configuration not stated),inactive
9,c1ccc(-c2ccncc2)cc1,inactive
10,CC12CCC3C(CCC4CC(O)CCC43C)C1CCC2O (configuration not stated),inactive
11,C[N+](C)(C)CCCl,inactive
12,C[C@@H]1CC[C@@]2(OC1)O[C@H]1C[C@H]3[C@@H]4CC=C5C[C@@H](O[C@@H]6O[C@H](CO)[C@@H](O[C@@H]7O[C@@H](C)[C@H](O)[C@@H](O)[C@H]7O)[C@H](O)[C@H]6O[C@@H]6O[C@@H](C)[C@H](O)[C@@H](O)[C@H]6O)CC[C@]5(C)[C@H]4CC[C@]3(C)[C@H]1[C@@H]2C,active
13,CNCc1cccnc1,inactive
14,COC(=O)[C@]1(Cc2ccccc2CN=[N+]=[N-])N=C(c2ccc(OCCCO)cc2)O[C@@H]1c1ccccc1CN=[N+]=[N-],inactive
15,CC1=CC(=O)c2c(O)cccc2C1=O,active
16,O=C1CCN(C(=O)C2CCC2)CC1,inactive
17,O.O.O.O=C([O-])C1[O][Sb]2[O]C(=O)C([O]2)C(C(=O)[O-])[O][Sb]2[O]C(=O)C1[O]2.[K+].[K+] (configuration not stated),inactive
18,O=C1[O][SbH]23[O]C(=O)[C@H]([O]2)[C@H]2[O][SbH]4([O]C(=O)[C@H]([O]4)[C@H]1[O]3)[O]C2=O,active
19,CCC1(O)C(=O)OCc2c1cc1n(c2=O)Cc2cc3ccccc3nc2-1 (configuration not stated),inactive
20,CCC(C)C1OC2(C=CC1C)CC1CC(CC=C(C)C(OC3CC(OC)C(OC4CC(OC)C(O)C(C)O4)C(C)O3)C(C)C=CC=C3COC4C(O)C(C)=CC(C(=O)O1)C34O)O2 (configuration not stated) [ABAMECTIN (avermectin B1a shown) ],inactive
21,Oc1cc(Cl)ccc1Oc1ccc(Cl)cc1Cl [listing 2 of 2 here],inactive
22,N#CN1CCCC1,inactive
23,FCCN1C[C@H]2CCN[C@H]2C1,inactive
24,CC[C@@H](C)C(=O)O[C@H]1[C@H](O)[C@H]2[C@@H](CN3C[C@@H](C)CC[C@@H]3[C@@]2(C)O)[C@H]2C[C@]34O[C@]5(O)[C@@H](OC(=O)[C@@](C)(O)[C@@H](C)O)CC[C@@]3(C)[C@@H]5[C@@H](OC(C)=O)[C@@H](OC(C)=O)[C@@H]4[C@@]21O,inactive
